Reference: PubChem BioAssay AID1347426 (Functional Genomics Laboratory (NCATS/FGL), 2020)
Among all 31,000 sequences or so, about 1,400 (4.5%) were called active.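 The calls were made as follows: active = median seed-adjusted z-score above 1 or below -1; inactive = the rest.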 This excerpt belongs to a sample that is enriched for actives.

assay: Novel Modifiers of Survival Motor Neuron (SMN) Protein: Gene Identification via Genome-wide siRNA Screen; details: HEK293T SMN2-luciferase reporter, siRNA knockdown, 72 h; actives lie on both sides
From the text: Spinal muscular atrophy (SMA) is the most common neuromuscular autosomal recessive disorder and one of the leading genetic causes of infant death. SMA results from mutations inducing loss of function or deletion in the survival of motor neuron-1 gene (SMN1), leading to deficiency of the survival motor neuron (SMN) protein. Although a second nearly identical gene, SMN2, is retained in humans, its expression primarily produces an aberrantly spliced isoform that is largely unstable and quickly degraded. We performed a genome-wide RNAi screen using a cell-based reporter assay to identify genes and pathways that modulate SMN protein stability. The screen identified over 200 genes that led to the greatest increase or decrease in luciferase expression.
Using HEK293T cells stably expressing a luciferase reporter that combines the promoter and splicing based cassettes in tandem with the major portion of the native SMN2 cDNA with luciferase, we performed a genome-wide RNAi screen to identify modulators of SMN protein levels. Luciferase is expressed when full-length SMN protein is generated with luminescence signal proportional to SMN protein levels. Our luciferase-based reporter assay was used to screen Ambion Silencer Select Human Druggable Genome siRNA library (10418 genes, 3 unique siRNAs per gene) using lipid-based reverse transfection.
Briefly, 1 pmol of each siRNA was spotted to a well of a 384-well plate (Corning, Corning, NY) and 20 microL of serum-free DMEM containing […] of Lipofectamine RNAiMax (Life Technologies, Carlsbad, CA) was then added to each well. Transfected cells were maintained at 37 degrees C in 5% CO2 for 72 hours, 20 microL of ONE-Glo Reagent (Promega) was added to wells for luciferase quantification. Raw luminescence reads were normalized to Ambion(R) Silencer(R) Negative Control #2 siRNA, then log10 transformed. A robust statistical measure of median absolute deviation (MAD) to standardize siRNA activities from each screen. Common Seed Analysis was used to help prioritize clean hits as opposed to those appearing to arise from seed based off-target effects. Candidate modulators were defined as the genes having a MAD score greater than 1.0 or less than -1.0.

| Sequence | median seed-adjusted z-score |
| --- | --- |
| CCAACUACCUGAACGAUGATT against U2AF2 | 2.14 (active) |
| CAGUAGAUGUGGAAAAGGATT against PTK2B | 1.71 (active) |
| GGUCUAGCCUUGAUCAGAATT against SHROOM3 | 0.779 (inactive) |
| GCCUCGCUGUGAUCUGAUUTT against CACNG6 | -0.0499 (inactive) |
| CCAUAGUCUUCAUCUACGATT against GPR153 | -1.08 (active) |
| GAGAUUUGAUGAGAAGAGATT against MMP3 | 0.0592 (inactive) |
| GAGUUAAGUGAUAAGUAUATT against ZNF639 | 0.182 (inactive) |
| GCAUCAAUGUACCUCCACATT against ETV4 | -0.186 (inactive) |
| GGAAAUUCAGGUACGGAUATT against ADAMTS4 | -0.0153 (inactive) |
| GCAGCAAACUGACGGAGAATT against PCTK3 | 0 (inactive) |
| CCCUCUCAGUACUACGCUATT against ZMYND10 | 0.255 (inactive) |
| UCGUGGAGGUGAUCUAUUATT against RAB6C | -1.08 (active) |
| GCGACCAACUGAUUGUCGATT against PTPRZ1 | 1.73 (active) |
| GCUGCAUUGUGGGUGAUGATT against PTGIR | -0.0806 (inactive) |
| GAAACAACUUGAUUUCGAATT against PCDHB8 | 1.15 (active) |
| GGCUUGACCUUUUUCGUCUTT against DYNC2H1 | -0.613 (inactive) |
| GAACUAGCACGCAUCAAGATT against PPM1G | 0.073 (inactive) |
| GAACCAACUCGGAUAUUGUTT against MEF2A | -0.0658 (inactive) |
| GGCCGUUUGUCAUUCCCUUTT against CBFA2T3 | -0.135 (inactive) |
| GAACAACUCUUGUGAGAUUTT against STC2 | -0.00039 (inactive) |
| GGAUAUCAAUCGAGUACAATT against PIK3R3 | -1.88 (active) |
| GCUGGUACAUGACAUCCGATT against GGT7 | 0.135 (inactive) |
| CAGUGAUGGUUAAGAACGATT against A2M | -1.96 (active) |

| Sequence | median seed-adjusted z-score |
| --- | --- |
| GAGGCAGUCUUAGAGGAAATT against SPATA21 | -1.03 (active) |
| GGCUAUGUGCGGGAGUAUATT against PI4KA | 0 (inactive) |
| GCUUCACCAUCGAAUCCAATT against FLT4 | -0.861 (inactive) |
| CCGCUUCACAGGUAGUUAATT against NUP93 | 1.01 (active) |
| GCAAUGUGGUCAAGACGGATT against INHBE | 0.172 (inactive) |
| GGAGCUUUGUCAAGAAGAUTT against FKBPL | -1.11 (active) |
| GGACUCAGACGAGUUUUAUTT against CYP11B1 | -0.199 (inactive) |
| CGCUAUCCCAAUCGCUUUATT against CYB5R1 | 0 (inactive) |
| GGCAUAUGGUUAUCGAGGATT against EML4 | 0.958 (inactive) |
| UGCUCUCUGUUGCAUUGAATT against IAPP | -0.157 (inactive) |
| GCUUUGUCACAUAACGUGATT against SLC38A2 | -1.04 (active) |
| GGAGAUACCAGGAACCCAATT against SLC7A13 | 0.121 (inactive) |
| GGUGGAGACAUUUACAUCUTT against CREB3L1 | 0.708 (inactive) |
| GUAUCUGCGAGGACGAAAATT against RNF113B | -0.228 (inactive) |
| CGCUGAAACCCGAUUCCUATT against ANPEP | 0.252 (inactive) |
| GUACAAUCGUUGACAAUGATT against PPEF1 | -0.58 (inactive) |
| GCAUUGGAGGUGAUCCUUUTT against SUCLG1 | -0.63 (inactive) |
| GGUCACCACCAAAUACGUUTT against B4GALNT2 | -0.174 (inactive) |
| GACUAGUACUUACGGCUUUTT against RBM15 | -0.409 (inactive) |
| CGUUGUCACUGAGAUCACATT against AVIL | -0.127 (inactive) |
| GGCUCUUGGAAUAACUGAATT against SERPINI1 | 0.127 (inactive) |
| GAGUAUCCAUCGGUAUCUATT against ZBTB11 | -0.105 (inactive) |
| CCCACCAAAUUGCACAAUATT against KLF13 | -0.501 (inactive) |

| Sequence | median seed-adjusted z-score |
| --- | --- |
| GUUUCGGACCUAUCUCUGATT against RBM3 | 0.0539 (inactive) |
| CAGUCUUCACUGACAACUATT against VIP | 1.52 (active) |
| CUAUAGUGGUUCAUCACAATT against GCNT1 | 0.463 (inactive) |
| GGAAAUUAGCUGCAGCUGATT against PPP1R2 | 0.208 (inactive) |
| GGGACAUUUCCAAAUGGAATT against ARL6IP5 | -0.202 (inactive) |
| GCACGUAAGCUGAACACUATT against PRC1 | -0.0195 (inactive) |
| GGAUGUUCCAAAUCACGGATT against MBTD1 | 0.0649 (inactive) |
| GGAUCCUUACUUCUUGUCATT against COQ2 | -0.0121 (inactive) |
| CUGUGAUUGUAGUAGAUCATT against SLC19A3 | -0.0232 (inactive) |
| GCAGAGAAAAUAUAACUGATT against NPHP1 | -0.0667 (inactive) |
| AGAAGAUCGGAAUUCUUUATT against RGPD5 | -0.0931 (inactive) |
| CCAGGUCACGAGUCAAGUATT against KTI12 | 0.0814 (inactive) |
| GCCCAUAGAGGGUUCAGAATT against CCNT1 | -0.72 (inactive) |
| CAUCAUUACGAUUAGCCUATT against ARFGAP3 | 0.00412 (inactive) |
| CAACAUAUCUGCACAGGUATT against FLVCR2 | -0.336 (inactive) |
| GGGAGUAUAUUUUGAUGAATT against RARS2 | -0.0247 (inactive) |
| CAUUUAGUGUACAUUCAAATT against ZNF665 | 1.13 (active) |
| GGGUCCUGUUCAUAAAGGATT against KCTD10 | -0.506 (inactive) |
| UGACCACACUUCUCAGCUATT against IL9R | -1.33 (active) |
| GGAGGUCACUUGUGAAUCATT against GLS2 | -0.793 (inactive) |
| GGUUAUAACGGGACGAUUUTT against KIF5C | 0.283 (inactive) |
| CAGACUCUCCGAUCUCUGATT against NRIP3 | -0.699 (inactive) |
| UCUUCUCCCUGAUAAAGUATT against SLC6A13 | 0.267 (inactive) |
